{"source": "PubChem BioAssay AID1376", "about": "(SRMLSC, 2008)", "note": "Hit rate of the full screen: of about 220,000 compounds, about 530 (0.24%) were called active. The sample as a whole holds a higher share of actives than the screen did. Results with a measured potency or affinity are listed apart. Values without a mark were called inactive. Rule as the data show it: active = inhibition above about 13%; inconclusive = no clear call, values can overlap the other calls; inactive = below that.", "data": [{"target": "Bifunctional protein GlmU (Mycobacterium tuberculosis (strain ATCC 25618 / H37Rv)) (UniProt P9WMN3)", "sequence (P9WMN3 whole entry, looked up)": "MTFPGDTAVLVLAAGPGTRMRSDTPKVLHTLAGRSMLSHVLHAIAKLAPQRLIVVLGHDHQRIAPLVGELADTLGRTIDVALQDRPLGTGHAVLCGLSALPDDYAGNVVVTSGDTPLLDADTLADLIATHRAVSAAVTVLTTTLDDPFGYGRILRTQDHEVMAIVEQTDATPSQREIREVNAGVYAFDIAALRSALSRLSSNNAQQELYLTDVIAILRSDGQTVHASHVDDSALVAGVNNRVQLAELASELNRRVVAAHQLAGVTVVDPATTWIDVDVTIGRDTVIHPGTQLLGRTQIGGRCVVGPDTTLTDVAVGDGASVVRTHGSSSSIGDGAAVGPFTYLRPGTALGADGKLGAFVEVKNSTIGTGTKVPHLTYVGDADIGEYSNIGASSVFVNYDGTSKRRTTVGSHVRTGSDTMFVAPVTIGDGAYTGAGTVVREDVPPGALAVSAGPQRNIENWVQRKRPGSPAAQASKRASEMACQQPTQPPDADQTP", "assay": "inhibition of mycobacterial GlmU enzyme – biochemical, glucosamine-1-phosphate acetyltransferase (AID 1376);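 also: 0% = complete reaction with vehicle and 100% = reaction without substrate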", "conditions": "M. tuberculosis GlmU acetyltransferase enzyme assay; hits give high values;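 tested at 30 µM in the primary screen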", "values": [{"smiles": "CCN(CC)c1ccc(C=C2C(=O)OC3(CCCCC3)OC2=O)cc1", "inhibition": "-3.43%"}, {"smiles": "CC(C)(Cc1ccc(O)cc1)NC(=O)CC(=O)N/N=C/c1ccc([N+](=O)[O-])cc1", "inhibition": "-2.21%"}, {"smiles": "O=C(CSc1nnnn1-c1ccc(O)cc1)c1cc2ccccc2o1", "inhibition": "-1.55%"}, {"smiles": "CN(C)c1ccc(C=C(c2nnnn2-c2ccccc2)c2nnnn2-c2ccccc2)cc1", "inhibition": "-2.49%"}, {"smiles": "Cc1cccc2cc3c(NC(=O)CC(C)C)nn(C)c3nc12", "inhibition": "0.35%"}, {"smiles": "CCOc1c(O)ccc(/C=C2\\SC(=S)NC2=O)c1[N+](=O)[O-]", "inhibition": "12.8% (active)"}, {"smiles": "Cc1ccc(/C=C2/NC(=O)N(Cc3ccccc3)C2=O)o1", "inhibition": "-1.11%"}, {"smiles": "COc1ccc2nc3sc(C(=O)NCCCN4CCc5ccccc5C4)cc3cc2c1", "inhibition": "5.05%"}, {"smiles": "COc1ccc(/C=N/NC(=O)CN(CCc2ccccc2)S(=O)(=O)c2ccc(NC(C)=O)cc2)cc1OC", "inhibition": "1.25%"}, {"smiles": "Cc1ccc(-c2nc3ccccc3s2)cc1NC(=S)NC(=O)/C=C/c1ccco1", "inhibition": "3.24%"}, {"smiles": "O=C1S/C(=C\\C=C\\c2ccco2)C(=O)N1c1ccc(O)cc1", "inhibition": "11.9%"}, {"smiles": "COc1ccc(C2CC(=O)c3cc(OC)c(OC)cc32)cc1OC", "note": "(stereo not drawn)", "inhibition": "-0.52%"}, {"smiles": "O=C(N/N=C/C=C/c1ccco1)/C(=C/c1ccccc1)NC(=O)c1ccccc1", "inhibition": "3.94%"}, {"smiles": "O=C1OC(c2cccs2)=N/C1=C/c1ccc(-c2cccc(C(=O)O)c2)o1", "inhibition": "18.7% (active)"}, {"smiles": "CC(C)c1cc(NCC2CCCO2)n2c(nc3ccccc32)c1C#N", "note": "(stereo not drawn)", "inhibition": "5.33%"}, {"smiles": "O=c1cc(CSc2nnc3ccccn23)c2c(ccc3ccccc32)o1", "inhibition": "5.61%"}, {"smiles": "COc1cc(/C=C2\\SC(c3ccc(C)cc3)=NC2=O)cc(OC)c1O", "inhibition": "5.86%"}, {"smiles": "COc1cc(/C=C2\\SC(c3ccc(C)cc3)=NC2=O)ccc1O", "inhibition": "7.11%"}, {"smiles": "COc1cccc(NS(=O)(=O)c2ccc3c(c2)C2C=CCC2C(c2ccc(C(=O)O)cc2)N3)c1", "note": "(stereo not drawn)", "inhibition": "13.1% (active)"}, {"smiles": "COc1ccc(NC(=O)CCS(=O)(=O)c2ccc3c(c2)CCCN3C(C)=O)cc1Cl", "inhibition": "-0.45%"}, {"smiles": "CCC(C)C1=CC(=Nc2c(C)n(C)n(-c3ccccc3)c2=O)C=C(C(C)CC)C1=O", "note": "(stereo not drawn)", "inhibition": "-5.03%"}, {"smiles": "O=C(O)c1ccc(C(=O)O)c(C(=O)c2ccccc2)c1", "inhibition": "1.74%"}, {"smiles": "Cc1nc(NC(=O)CCCC(=O)Nc2nc(C)c(C)s2)sc1C", "inhibition": "13.9% (active)"}, {"smiles": "O=C(CSCc1ccc(Cl)cc1Cl)Nc1ccccc1C(=O)Nc1ccc(C(=O)O)cc1", "inhibition": "-3.25%"}, {"smiles": "O=C(NCCCN1CCCCCC1)c1ccc2c(Cl)c3c(nc2c1)CCCC3", "inhibition": "-1.55%"}, {"smiles": "COc1ccc(C2C(C(C)=O)=C(O)C(=O)N2c2nccs2)c(OC)c1", "note": "(stereo not drawn)", "inhibition": "0.3%"}, {"smiles": "CCOC(=O)/C(C#N)=C/Nc1cc(OC)ccc1OC", "inhibition": "-9.19%"}, {"smiles": "CN(C)c1nc(N/N=C\\c2ccc(Cl)c([N+](=O)[O-])c2)nc(Nc2ccc(F)cc2)n1", "inhibition": "3.5%"}, {"smiles": "Nc1n[nH]c(C2CCCCC2)n1", "inhibition": "-2.96%"}, {"smiles": "O=c1[nH]c(=S)[nH]c(O)c1C(c1ccccn1)c1c(O)[nH]c(=S)[nH]c1=O", "inhibition": "9.35%"}, {"smiles": "COc1ccc(/C=N/NC(=O)CCC(=O)Nc2ccccc2)cc1OC", "inhibition": "-0.28%"}, {"smiles": "Cn1c2ccccc2c2cc(C(=O)N3CCN(CCO)CC3)sc21", "inhibition": "12.8% (active)"}, {"smiles": "CCn1c2ccccc2c2cc(NC(=O)CSc3nnc(-c4ccc(OC)cc4)n3N)ccc21", "inhibition": "1.4%"}, {"smiles": "NC(=O)c1ccccc1NC(=O)Nc1ccc(F)c(Cl)c1", "inhibition": "-5.33%"}, {"smiles": "COc1cccc(C(=O)Nc2cc(C(F)(F)F)ccc2Cl)c1", "inhibition": "-5.67%"}, {"smiles": "CC1(c2ccccc2)CC(C)(C)N2C(=O)Cc3cccc1c32", "note": "(stereo not drawn)", "inhibition": "2.59%"}, {"smiles": "CC(=O)NC(CCS(C)(=O)=O)C(=O)Nc1ccccc1", "note": "(stereo not drawn)", "inhibition": "2.39%"}, {"smiles": "O=C(c1ccccc1)N1CCN(c2ccc([N+](=O)[O-])c(NCc3cccnc3)c2)CC1", "inhibition": "-14.7%"}, {"smiles": "O=CC(Br)P(=O)(N1CCOCC1)N1CCOCC1", "note": "(stereo not drawn)", "inhibition": "13.9% (active)"}, {"smiles": "CC(CCc1ccccc1)NC(=O)c1ccccc1", "note": "(stereo not drawn)", "inhibition": "-2.82%"}, {"smiles": "Cc1cc(C)c(Nc2cc(S(=O)(=O)O)c(N)c3c2C(=O)c2ccccc2C3=O)c(C)c1", "inhibition": "17.5% (active)"}, {"smiles": "O=C(O)c1cccc2c1NC(C(=O)O)C1CC(Sc3ccccc3[N+](=O)[O-])C(Cl)C21", "note": "(stereo not drawn)", "inhibition": "30.8% (active)"}, {"smiles": "CS(=O)(=O)NNC(=O)c1sccc1OCc1ncc(C(F)(F)F)cc1Cl", "inhibition": "-2.98%"}, {"smiles": "O=S(=O)(Nc1ccc2c(c1)oc1ccccc12)N1CCCC1", "inhibition": "5.63%"}, {"smiles": "N#C/C(=C/c1ccc(-c2ccc(S(N)(=O)=O)cc2)o1)c1nc2ccccc2s1", "inhibition": "6.34%"}, {"smiles": "Oc1ccc(NCc2ccccc2OCc2ccccc2)cc1", "inhibition": "1.63%"}, {"smiles": "N=C1/C(=C\\c2ccc(-c3cccc(Cl)c3)o2)C(=O)N=C2SC=C(c3ccccc3)N12", "inhibition": "-2.27%"}, {"smiles": "CCOc1ccc(NC(=O)Nc2cc(C(C)C)c(O)cc2C)cc1", "inhibition": "1.34%"}, {"smiles": "O=C(/C=C/c1ccco1)Oc1cccc2cccnc12", "inhibition": "14.7% (active)"}, {"smiles": "O=C(NC1CCCCC1)c1cc(Cl)nc2ccccc12", "inhibition": "1.21%"}, {"smiles": "O=C(NCCCN1CCOCC1)c1sc2cc([N+](=O)[O-])ccc2c1Cl", "inhibition": "12.9% (active)"}, {"smiles": "CC1CC(=S)Nc2ccccc2N1C(=O)Nc1ccccc1", "note": "(stereo not drawn)", "inhibition": "1.98%"}, {"smiles": "CCCCN(CC)CCNC(=O)CN(C)S(=O)(=O)c1ccc2c(c1)c(=O)n(C)c(=O)n2C", "inhibition": "20.9% (active)"}, {"smiles": "CCOc1ccc(Cc2n[nH]c(=S)n2N)cc1", "inhibition": "1.55%"}, {"smiles": "Cc1noc(C)c1C(=O)N1CCCc2ccccc21", "inhibition": "-6.07%"}, {"smiles": "CCOC(=O)c1ccc(N2N=C(C)/C(=C/C=C/c3ccco3)C2=O)cc1", "inhibition": "3.89%"}, {"smiles": "CCOc1cc(/C=N/N=C2/NC(=O)C(CC(=O)O)S2)ccc1OS(=O)(=O)c1ccc(C)cc1", "note": "(stereo not drawn)", "inhibition": "13.1% (active)"}, {"smiles": "COc1ccc(/C=N/n2c(-c3ccco3)nc3ccccc3c2=O)cc1", "inhibition": "-1.21%"}, {"smiles": "CCOc1cc2c(C#N)c(N3CCCC3)nc(N)c2c(N)n1", "inhibition": "4.64%"}, {"smiles": "CC(C)C1Nc2c(O)cc(Cl)c([N+](=O)[O-])c2C2C=CCC21", "note": "(stereo not drawn)", "inhibition": "4.55%"}, {"smiles": "CC(C)C1Nc2ccc(C(=O)O)cc2C2C=CCC21", "note": "(stereo not drawn)", "inhibition": "5.77%"}, {"smiles": "O=C(CCc1nc2ccccc2c(=O)[nH]1)OCc1ccc(Cl)cc1Cl", "inhibition": "-1.63%"}, {"smiles": "COC(=O)c1ccc(NC(=O)CCS(=O)(=O)c2ccc(Br)cc2)cc1", "inhibition": "3.55%"}, {"smiles": "O=C(NCc1ccc(F)cc1)c1ccc(CS(=O)(=O)Cc2ccc(F)cc2)o1", "inhibition": "0.32%"}, {"smiles": "O=C(NC1CCCCC1)Oc1cc2oc(=O)sc2cc1Br", "inhibition": "-0.42%"}, {"smiles": "COc1ccc(CC(=O)N/N=C/c2ccc(-c3cccc(C(=O)O)c3)o2)cc1OC", "inhibition": "9.43%"}, {"smiles": "CCCCNC(=O)Oc1c(Br)cc2sc(=O)oc2c1Br", "inhibition": "13.8% (active)"}, {"smiles": "COc1ccc(N/C=C2/Sc3ccccc3NC2=O)cc1", "inhibition": "0.09%"}, {"smiles": "O=[N+]([O-])c1cc(S(=O)(=O)N2CCCC2)ccc1N/N=C/c1cccnc1", "inhibition": "-1.08%"}, {"smiles": "CCN(CC)c1ccc(/C=N/N2CCN(Cc3ccccc3)CC2)c(O)c1", "inhibition": "-0.12%"}, {"smiles": "CSc1nsc(/C=C/Nc2ccc(C(=O)O)cc2)c1C#N", "inhibition": "-2.44%"}, {"smiles": "CCc1nnc2n1N=C(c1ccc([N+](=O)[O-])cc1)CS2", "inhibition": "-0.05%"}, {"smiles": "Cc1ccc(S(=O)(=O)N(C)C/N=C(\\N)N[N+](=O)[O-])cc1", "inhibition": "-3.35%"}, {"smiles": "O=C(CNc1cccc(C(F)(F)F)c1)N/N=C/c1cn(-c2ccccc2)nc1-c1ccccc1", "inhibition": "-4.25%"}, {"smiles": "O=C1C2C3C=CC(CC3)C2C(=O)N1/N=C/c1c(O)ccc2ccccc12", "note": "(stereo not drawn)", "inhibition": "-1.22%"}, {"smiles": "Cc1[nH]n(C2=NCCS2)c(=O)c1N=Nc1cccc(C(F)(F)F)c1", "inhibition": "-0.55%"}, {"smiles": "Cc1ccc(/C=C2\\SC(=S)N(Cc3ccccc3)C2=O)o1", "inhibition": "-1.65%"}, {"smiles": "O=C1c2ccccc2C(=O)N1CC(=O)N1c2ccccc2Sc2ccccc21", "inhibition": "-6.14%"}, {"smiles": "CCN(CC)S(=O)(=O)c1ccc(NC(=O)COC(=O)c2ccc(-n3nc(C)cc3C)cc2)cc1", "inhibition": "2.95%"}, {"smiles": "COc1ccc(-c2ccc(-c3noc(-c4ccccc4)n3)c(OC)n2)cc1", "inhibition": "6.47%"}, {"smiles": "O=C(CCc1nc2ccccc2[nH]c1=O)OCc1ccc(S(=O)(=O)N2CCOCC2)cc1", "inhibition": "1.61%"}, {"smiles": "CC(=O)c1ccc(S(=O)(=O)N2CCNCC2)cc1", "inhibition": "1.28%"}, {"smiles": "O=C1/C(=C/c2cccs2)SC(=S)N1NS(=O)(=O)c1ccccc1", "inhibition": "11.6%"}, {"smiles": "COc1ccc2c(OC)cc(-c3ccccc3)nc2c1", "inhibition": "3.08%"}, {"smiles": "CC(=O)c1cccc(NC(=O)N2CCC(c3nnc(SCC(N)=O)n3C)CC2)c1", "inhibition": "12.8% (active)"}, {"smiles": "COCc1cc(C)nc(SCC(=O)Nc2cccc3cccnc23)c1C#N", "inhibition": "15.1% (active)"}, {"smiles": "COc1ccc(NC2=C(Cl)C(=O)N(c3ccccc3)C2=O)c(OC)c1", "inhibition": "4.46%"}, {"smiles": "CN(C)/C=C/C(=O)C(Cl)(Cl)Cl", "inhibition": "-0.97%"}, {"smiles": "CC1=C(C#N)c2nc(N)c(C#N)c(C)c2/C1=C\\c1ccc(C)cc1", "inhibition": "2.53%"}, {"smiles": "Cc1cc(Br)ccc1SCC(=O)OCC(=O)Nc1ncc(C(F)(F)F)cc1Cl", "inhibition": "1.65%"}, {"smiles": "Cc1nc(S/C(=C/c2ccc(-c3ccc(Cl)cc3)o2)C(=O)O)n[nH]1", "inhibition": "-0.27%"}, {"smiles": "COc1ccc2c(c1)c(C(=O)CN1CCC3(CC1)OCCO3)c(C)n2Cc1ccccc1", "inhibition": "-7.53%"}, {"smiles": "Cc1sc2nc(C3CCCCC3)nc(SCC(=O)N3CC(=O)Nc4ccccc43)c2c1C", "inhibition": "-0.32%"}]}]}
